For assay [1], the target named is T1, Serine/threonine-protein kinase TBK1 (Homo sapiens) (UniProt Q9UHD2).
T1 sequence (whole entry): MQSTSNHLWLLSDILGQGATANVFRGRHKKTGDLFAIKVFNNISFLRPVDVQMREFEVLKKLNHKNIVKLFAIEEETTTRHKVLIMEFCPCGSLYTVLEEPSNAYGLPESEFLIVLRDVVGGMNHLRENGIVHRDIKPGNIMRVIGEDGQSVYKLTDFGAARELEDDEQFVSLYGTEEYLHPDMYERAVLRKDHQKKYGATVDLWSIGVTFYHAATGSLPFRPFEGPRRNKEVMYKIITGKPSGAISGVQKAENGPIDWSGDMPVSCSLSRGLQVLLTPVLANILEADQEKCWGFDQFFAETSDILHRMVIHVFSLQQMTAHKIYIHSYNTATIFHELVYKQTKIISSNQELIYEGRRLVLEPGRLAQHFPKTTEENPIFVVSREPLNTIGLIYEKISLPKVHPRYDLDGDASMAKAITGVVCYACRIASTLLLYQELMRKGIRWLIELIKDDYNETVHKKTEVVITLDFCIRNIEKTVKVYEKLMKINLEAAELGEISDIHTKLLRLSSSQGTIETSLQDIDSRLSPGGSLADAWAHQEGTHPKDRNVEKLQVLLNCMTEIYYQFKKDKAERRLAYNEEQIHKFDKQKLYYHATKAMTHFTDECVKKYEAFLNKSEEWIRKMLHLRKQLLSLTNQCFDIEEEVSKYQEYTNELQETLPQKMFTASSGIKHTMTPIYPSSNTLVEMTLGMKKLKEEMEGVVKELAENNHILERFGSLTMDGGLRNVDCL
The conditions noted are these: at 1 µM.

The target of assay [2] is T1, Serine/threonine-protein kinase TBK1 (Homo sapiens). The settings on record: at 10 µM.
The target in assay [3] is T2, TGF-beta receptor type-1 (Homo sapiens) (UniProt P36897).
T2 sequence (whole entry): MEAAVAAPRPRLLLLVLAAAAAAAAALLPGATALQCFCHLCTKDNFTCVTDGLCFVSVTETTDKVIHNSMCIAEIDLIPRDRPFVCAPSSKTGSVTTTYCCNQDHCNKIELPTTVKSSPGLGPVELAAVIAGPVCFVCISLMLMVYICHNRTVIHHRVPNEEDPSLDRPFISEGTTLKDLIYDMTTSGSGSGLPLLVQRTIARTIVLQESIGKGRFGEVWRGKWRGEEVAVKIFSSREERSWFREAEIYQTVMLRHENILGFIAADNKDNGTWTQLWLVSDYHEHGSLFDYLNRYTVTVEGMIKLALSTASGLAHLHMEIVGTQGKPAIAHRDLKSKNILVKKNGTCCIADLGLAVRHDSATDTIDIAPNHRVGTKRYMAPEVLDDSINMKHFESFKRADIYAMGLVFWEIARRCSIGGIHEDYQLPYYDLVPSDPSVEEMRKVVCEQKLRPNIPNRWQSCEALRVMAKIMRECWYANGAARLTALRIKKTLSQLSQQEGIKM
The settings on record: at 1 µM.

Assay [4] deals with T2, TGF-beta receptor type-1 (Homo sapiens). The conditions noted are these: at 10 µM.
For assay [5], the target named is Insulin-like growth factor 1 receptor (Homo sapiens) (UniProt P08069). The settings on record: at 1 µM.
Assay [6] has the same target. The conditions noted are these: at 10 µM.
Assay [7] concerns the target T3, Inhibitor of nuclear factor kappa-B kinase subunit alpha (Homo sapiens) (UniProt O15111).
T3 sequence (whole entry): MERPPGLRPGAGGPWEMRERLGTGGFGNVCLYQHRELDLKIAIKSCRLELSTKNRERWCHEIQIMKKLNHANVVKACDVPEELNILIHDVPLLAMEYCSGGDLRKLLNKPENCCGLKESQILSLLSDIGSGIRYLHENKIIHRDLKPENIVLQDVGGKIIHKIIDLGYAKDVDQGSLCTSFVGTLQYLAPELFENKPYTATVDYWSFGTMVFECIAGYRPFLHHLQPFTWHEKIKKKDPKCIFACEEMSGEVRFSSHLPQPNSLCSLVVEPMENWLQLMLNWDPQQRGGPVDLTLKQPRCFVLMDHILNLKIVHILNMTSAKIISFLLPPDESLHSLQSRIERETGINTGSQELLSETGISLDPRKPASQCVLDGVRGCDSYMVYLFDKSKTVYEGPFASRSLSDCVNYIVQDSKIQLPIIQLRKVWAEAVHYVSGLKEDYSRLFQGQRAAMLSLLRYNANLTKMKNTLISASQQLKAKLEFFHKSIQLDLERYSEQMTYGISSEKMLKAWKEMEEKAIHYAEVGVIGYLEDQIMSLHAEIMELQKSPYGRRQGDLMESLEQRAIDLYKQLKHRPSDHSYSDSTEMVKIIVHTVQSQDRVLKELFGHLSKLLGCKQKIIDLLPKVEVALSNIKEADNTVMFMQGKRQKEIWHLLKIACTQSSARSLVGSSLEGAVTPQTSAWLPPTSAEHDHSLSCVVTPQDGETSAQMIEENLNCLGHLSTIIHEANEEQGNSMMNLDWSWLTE
The conditions noted are these: at 1 µM.

Assay [8] addresses T3, Inhibitor of nuclear factor kappa-B kinase subunit alpha (Homo sapiens). The settings on record: at 10 µM.
Assay [9] has as its target T4, Inhibitor of nuclear factor kappa-B kinase subunit beta (Homo sapiens) (UniProt O14920).
T4 sequence (whole entry): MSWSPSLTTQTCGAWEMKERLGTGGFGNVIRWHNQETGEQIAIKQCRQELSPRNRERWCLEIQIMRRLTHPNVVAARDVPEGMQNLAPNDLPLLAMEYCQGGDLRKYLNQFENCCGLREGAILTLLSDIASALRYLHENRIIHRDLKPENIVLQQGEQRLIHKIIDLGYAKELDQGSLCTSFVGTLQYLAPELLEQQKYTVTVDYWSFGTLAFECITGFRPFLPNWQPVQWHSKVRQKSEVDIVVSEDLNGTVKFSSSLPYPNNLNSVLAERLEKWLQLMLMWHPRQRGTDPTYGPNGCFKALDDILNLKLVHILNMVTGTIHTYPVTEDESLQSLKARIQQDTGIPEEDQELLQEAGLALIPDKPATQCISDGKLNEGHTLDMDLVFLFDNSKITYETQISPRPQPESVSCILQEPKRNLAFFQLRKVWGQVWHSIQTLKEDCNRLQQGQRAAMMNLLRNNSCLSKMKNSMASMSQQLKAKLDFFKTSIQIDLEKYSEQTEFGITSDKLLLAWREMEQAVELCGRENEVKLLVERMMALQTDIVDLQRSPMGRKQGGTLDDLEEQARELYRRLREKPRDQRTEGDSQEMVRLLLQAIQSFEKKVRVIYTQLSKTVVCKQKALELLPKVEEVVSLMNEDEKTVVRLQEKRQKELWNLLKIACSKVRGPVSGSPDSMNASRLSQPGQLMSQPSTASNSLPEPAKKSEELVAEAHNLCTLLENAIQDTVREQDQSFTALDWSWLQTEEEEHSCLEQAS
The settings on record: at 1 µM.

Assay [10] addresses T4, Inhibitor of nuclear factor kappa-B kinase subunit beta (Homo sapiens). The conditions noted are these: at 10 µM.

Each structure is given as a SMILES string.

1 molecule from ChEMBL document CHEMBL2218924, “A broad activity screen in support of a chemogenomic map for kinase signalling research and drug discovery” (Biochem J, 2013) can be followed below.

Usually residual activity stands for the signal under treatment as a percentage of the control signal.

Sequence of Insulin-like growth factor 1 receptor (Homo sapiens) (P08069 31-736 limits assumed): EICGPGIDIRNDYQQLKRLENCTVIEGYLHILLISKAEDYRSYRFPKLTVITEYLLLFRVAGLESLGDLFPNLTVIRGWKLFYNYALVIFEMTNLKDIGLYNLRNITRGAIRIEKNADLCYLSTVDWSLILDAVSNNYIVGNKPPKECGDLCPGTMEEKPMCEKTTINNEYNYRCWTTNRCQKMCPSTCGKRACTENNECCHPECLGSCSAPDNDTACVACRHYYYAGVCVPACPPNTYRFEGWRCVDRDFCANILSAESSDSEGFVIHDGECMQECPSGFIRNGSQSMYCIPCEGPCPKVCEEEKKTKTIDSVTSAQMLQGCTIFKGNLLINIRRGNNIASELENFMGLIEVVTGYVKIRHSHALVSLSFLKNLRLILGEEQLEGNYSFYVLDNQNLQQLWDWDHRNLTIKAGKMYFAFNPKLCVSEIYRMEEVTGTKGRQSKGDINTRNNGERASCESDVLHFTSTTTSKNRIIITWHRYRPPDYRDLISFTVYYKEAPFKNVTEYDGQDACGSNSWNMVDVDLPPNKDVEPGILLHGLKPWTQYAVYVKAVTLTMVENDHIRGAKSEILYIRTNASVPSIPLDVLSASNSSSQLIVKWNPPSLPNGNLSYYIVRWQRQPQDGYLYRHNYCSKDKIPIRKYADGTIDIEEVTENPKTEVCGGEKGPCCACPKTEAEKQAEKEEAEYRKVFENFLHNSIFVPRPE
Sequence of Insulin-like growth factor 1 receptor (Homo sapiens) (P08069 741-1367 limits assumed): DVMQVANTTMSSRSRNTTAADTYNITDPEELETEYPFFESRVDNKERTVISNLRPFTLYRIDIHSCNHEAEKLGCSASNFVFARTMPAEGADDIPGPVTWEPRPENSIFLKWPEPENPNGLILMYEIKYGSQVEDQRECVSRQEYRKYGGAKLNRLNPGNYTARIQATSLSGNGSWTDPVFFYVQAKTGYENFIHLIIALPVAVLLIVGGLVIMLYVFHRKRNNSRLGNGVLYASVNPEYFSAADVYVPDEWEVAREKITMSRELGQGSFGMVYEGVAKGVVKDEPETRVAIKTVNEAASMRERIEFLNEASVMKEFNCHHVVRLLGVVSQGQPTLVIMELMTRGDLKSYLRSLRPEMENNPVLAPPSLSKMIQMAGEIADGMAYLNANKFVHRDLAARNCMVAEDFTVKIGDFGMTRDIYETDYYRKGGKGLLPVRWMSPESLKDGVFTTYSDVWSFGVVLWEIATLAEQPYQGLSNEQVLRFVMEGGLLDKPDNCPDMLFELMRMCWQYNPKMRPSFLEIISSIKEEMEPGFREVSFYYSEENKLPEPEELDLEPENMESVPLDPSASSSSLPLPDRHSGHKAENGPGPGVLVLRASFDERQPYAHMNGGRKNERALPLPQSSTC

On to `Cc1cc2ncc(-c3ccccc3)nc2cc1C`, for which the residual activity in assay [1] worked out at 86%; in [2] it was 73%; in [3] it was 100%; in assay [4], 91%; in assay [5] it was 99%; in assay [6], 101%. Also, the residual activity in assay [7] was 105%; in [8], 109%; in [9] it was 101%; in [10] it was 99%.
